Compound activity as filed in PubChem BioAssay.
KB-V1 cytotox = qHTS assay for MDR1-selective chemotherapeutics: Primary screen using the drug-selected MDR subline cells KB-V1; KB-V1 MDR cells viability, CellTiter-Glo, 72 h; Potency, µM (series often up to 46.1 µM), actives largely listed as cytotoxic; actives 3.4% (n = 400,000); further: on the % scale 0 is the no-effect control and ±100 the full control effect; nearly all actives have a fitted effect of over 60% in size
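In this primary screen, KB-V1 cells overexpressing P-gp are incubated with library compounds (lowest to highest concentration) for 72 h at 37 degrees C before a luminescent ATP viability read.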
VP16 counter = VP16 counterscreen qHTS for inhibitors of ROR gamma transcriptional activity. actives 3.5% (n = 310,000). Drosophila S2 Gal4-VP16 UAS-luciferase, luminescence, 20 h. Potency, µM (titrated, usually from 53.6 µM), for the others: at the highest dose activity, negative = inhibition, actives largely listed as inhibitors;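 further: Gal4-VP16 expression switched on by copper sulfate through the metallothionein promoter; on the % scale 0 is the no-effect control and ±100 the full control effect; nearly all actives have a fitted effect of over 50% in size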
KB-3-1 tox = qHTS assay for MDR1-selective chemotherapeutics: Primary screen using the parental adenocarcinoma cell KB-3-1; KB-3-1 viability, CellTiter-Glo ATP luminescence, 72 h; Potency, µM (highest dose often 46.1 µM), hits mostly cytotoxic; actives 1.4% (n = 400,000); AID 1347075, 2019; further: on the % scale 0 is the no-effect control and ±100 the full control effect; nearly all actives have a fitted effect of over 60% in size
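KB-3-1 parental drug-naive adenocarcinoma cells in DMEM/10% FBS, incubated 72 h at 37 C with pin-transferred compounds across a concentration series. Viability by CellTiter-Glo luminescence; concentration-response curves fitted after normalization.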
MCF10A rereplic = A quantitative high throughput screen for small molecules that induce DNA re-replication in MCF 10a normal breast cells; MCF 10A DNA re-replication, Hoechst nuclear intensity, 48 h; Potency, µM (titrated, usually from 46.1 µM), inactives show at the top dose activity, positive = re-replication, most hits filed as activators; actives 2.9% (n = 350,000); AID 624296, 2012; further: % of control where 0% means no effect; nearly all actives have a fitted effect of over 50% in size
RORgamma inh = qHTS for inhibitors of ROR gamma transcriptional activity | Drosophila S2 Gal4-RORgamma UAS-luciferase reporter, 20 h | Potency, µM (top dose mostly 53.6 µM), for the others: at the highest dose activity change, negative = inhibition, usual class: inhibitors | actives 5.4% (n = 310,000) | AID 2551, 2010; further: on the % scale 0 is the no-effect control and ±100 the full control effect; nearly all actives have a fitted effect of over 60% in size
Target sequence (P51450 whole entry, looked up, the tested form may be a part): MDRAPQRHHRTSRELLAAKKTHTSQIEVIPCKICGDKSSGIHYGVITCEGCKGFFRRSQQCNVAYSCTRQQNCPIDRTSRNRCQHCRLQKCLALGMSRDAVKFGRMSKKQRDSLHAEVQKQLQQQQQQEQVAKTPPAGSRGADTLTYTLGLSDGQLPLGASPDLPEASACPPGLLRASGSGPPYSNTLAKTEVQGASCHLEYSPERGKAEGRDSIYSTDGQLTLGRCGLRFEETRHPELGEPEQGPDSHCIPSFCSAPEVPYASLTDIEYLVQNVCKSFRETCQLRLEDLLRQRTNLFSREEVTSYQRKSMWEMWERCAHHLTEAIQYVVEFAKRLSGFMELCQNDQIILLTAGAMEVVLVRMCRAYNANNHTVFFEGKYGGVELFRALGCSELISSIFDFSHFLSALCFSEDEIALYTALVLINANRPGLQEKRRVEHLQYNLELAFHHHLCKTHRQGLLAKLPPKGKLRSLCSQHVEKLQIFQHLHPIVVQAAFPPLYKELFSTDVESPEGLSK
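Compounds are pin-transferred onto Drosophila Schneider cells expressing a copper-inducible Gal4–ROR gamma transactivation domain fusion. After 1 hr, copper sulfate is added to 700 uM final; luciferase is read 20 hr later.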
SW480 rerep = A quantitative high throughput screen for small molecules that induce DNA re-replication in SW480 colon adenocarcinoma cells; Potency, µM (top dose mostly 46.1 µM), for the others: at the highest dose re-replication activation, most hits filed as activators; AID 624297, 2012; actives 1.8% (n = 340,000); SW480 DNA re-replication, Hoechst DNA content imaging, 48 h; further: % of control where 0% means no effect; nearly all actives have a fitted effect of over 55% in size
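DNA re-replication was detected as more nuclei of elevated Hoechst intensity after 48 hr exposure to compound (23 nL pinned per well of 250 cells).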
Starred values were filed as active, the others as inactive; i = inactive; ? = inconclusive; · = no result given; [ ] = remark or other dose. Sampled rows, rich in hits. Any-hit rate of the full collection: about 10%. The call rests on the fitted dose curve; in most records, active means well fitted curve in the direction sought with a large enough effect; inconclusive means small, poorly fitted or top-dose-only effect, or another doubt; inactive means no such curve, though single readings can be large; an effect the other way counts as inactive or inconclusive. Potency means the concentration at half of the fitted maximal effect.

SMILES	KB-V1 cytotox	VP16 counter	KB-3-1 tox	MCF10A rereplic	RORgamma inh	SW480 rerep
CN(CCOc1ccccc1)C(=O)c1ccc(Cl)c(S(=O)(=O)N2CCCCC2)c1	i	·	?	29%	·	2%
CCOc1ccc(N(CC(=O)NC2CC3CCC2C3)S(=O)(=O)c2ccc(C)cc2)cc1 (stereo unspecified)	i	-4%	i	9%	0%	?
NC(=O)[C@H]1CC2(CC(c3cccc(NC(=O)COc4ccc(Cl)cc4)c3)=NO2)CN1C(=O)c1ccccc1C(=O)c1ccccc1 (stereo partly specified)	i	18%	21µM*	?	?	2%
COc1ccc2cc(C(=O)C3CCCN(C(=O)c4ccnn4C)C3)ccc2c1 (stereo unspecified)	16µM*	-10%	i	?	26%	?
COC(=O)c1ccccc1-c1ccc(C(c2c(C)[nH][nH]c2=O)c2c(C)[nH][nH]c2=O)o1	?	-6%	?	14µM*	37%	26%
CCOc1c(Br)cc(CNc2ccc3c(c2)OCCO3)cc1OC	4.1µM*	-3%	2.1µM*	1.3µM*	-23%	5.8µM*
O=C(Nc1nnc([C@@H]2C[C@H](O)[C@@H](CO)O2)s1)c1cccc2ccccc12	i	·	i	·	·	·
Cc1ccccc1NC(=O)c1c(C)oc2ccc(O)c(CN3CCC(C)CC3)c12	i	·	i	·	·	·
CC(C)c1ccccc1NC(=O)CN(c1ccccc1)S(=O)(=O)N(C)C	i	·	i	·	·	·
CN(C)c1cccc(F)c1C(=O)NC(=O)Nc1ccc(Cl)cc1	1.8µM*	·	3.7µM*	10µM*	·	?
NCC1CCC(C(=O)O)CC1 (stereo unspecified)	·	-1%	·	-6%[20.6 µM]	22%	-1%[20.6 µM]
Cc1ccc2c(c1)-c1onc(C(=O)N3CCN(c4ccc(Cl)cc4)CC3)c1CO2	i	·	i	·	·	·
Cc1c(C(=O)OCC2CCCO2)[nH]c2c1C(=O)CC(c1ccco1)C2 (stereo unspecified)	4.1µM*	-6%	3.3µM*	3.7µM*	?	2.9µM*
O=S(=O)(c1ccccc1)N(c1ccccc1)S(=O)(=O)c1ccccc1	9.2µM*	·	?	10%	·	7%
CCNC(=O)C1(C)CCCN(Cc2ccc3ccccc3c2Br)C1 (stereo unspecified)	i	·	i	·	·	·
O=C(CSc1nnc(CNc2ccc(F)cc2)o1)N1c2ccccc2Sc2ccccc21	3.3µM*	-4%	?	10%	31%	-2%
CCCCn1c(SCC(=O)N2CCN(c3ccccc3)CC2)nc2ccsc2c1=O	8.2µM*	?	i	?	?	16%
COc1ccccc1NC(=O)CN1C(=O)C2(SCC(=O)N2c2ccc(C)c(C)c2)c2ccccc21 (stereo unspecified)	?	·	18µM*	·	·	·
Cc1cc(C)cc(NC(=O)C(=O)NCCc2sc(-c3cccc(F)c3)nc2C)c1	i	·	i	·	·	·
Cc1[nH]n(-c2cccc3ccccc23)c(=O)c1C=Nc1ccc2[nH]c(=O)[nH]c2c1	i	1%	i	-4%	20%	5%
NS(=O)(=O)c1ccc(NC(=S)N2CCc3ccccc32)cc1	i	5%	i	-29%	8%	-16%
COc1cc2c(NC3CCN(C)CC3)nc(N3CCCN(C)CC3)nc2cc1OCCCCCN(C)C	i	·	?	·	·	·
CCc1ccc([C@@H]2CC=C(C(=O)O)[C@H](c3ccc(Cl)cc3)N2S(=O)(=O)c2ccc(C)cc2)cc1	i	·	i	13µM*	·	-13%
Cc1nn(C)c(Oc2cccc(Cl)c2)c1C(=O)Nc1ccc(F)cc1	15µM*	-5%	i	2%	-2%	-7%
O=C(c1nnsc1S(=O)(=O)c1ccc(Cl)cc1)N1CCOCC1	i	10µM*	?	3.5µM*	2.8µM*	?
SMILES	KB-V1 cytotox	VP16 counter	KB-3-1 tox	MCF10A rereplic	RORgamma inh	SW480 rerep
C(=C\c1ccnc2ccccc12)/c1cccnc1	i	·	i	·	·	·
O=C1CCCC2=C1C(c1ccc(O)cc1)c1c(ccc3ccccc13)N2 (stereo unspecified)	i	7%	i	16µM*	-1%	?
CCCCCCCCCCC(C)=O	·	2%	·	·	8%	·
CCCCCC(=O)N1C[C@@H](n2cc(C3CC3)nn2)[C@H](O)C[C@@H]1c1ccc(Cl)cc1	i	·	i	·	·	·
COc1cccc(/C=C2\SC(=S)N(CCC(=O)N3CCCCC3)C2=O)c1	i	5%	?	10µM*	-3%	-2%
Cc1cccc(N2C(=O)CC(Sc3nc(-c4ccccc4)c4cc(Cl)ccc4n3)C2=O)c1 (stereo unspecified)	?	?	i	11%	2.8µM*	-5%
CC1(C)Cc2nc3oc4c(N(CCO)Cc5ccccc5)ncnc4c3cc2CO1	15µM*	2%	i	19%	1%	-8%
CC(C)CCNC(=O)c1cn(C)c2ccc(S(=O)(=O)N3CCOCC3)cc2c1=O	i	·	i	·	·	·
Oc1ccc(Br)cc1C=Nc1ccc(Cl)cc1	i	4%	i	-6%	-38%	-12%
C=C1C(c2ccc(C)cc2)=CCc2cc(C)cc(C)c21	·	6%	·	·	-24%	·
CCn1cc(C(=O)NCCN(CC(C)C)CC(C)C)c(=O)c2cc(S(=O)(=O)N(C)C3CCCCC3)ccc21	i	·	i	·	·	·
Cc1ccc(NC(=S)Nc2ccc(Cl)c(Cl)c2)c(OC(F)F)c1	18µM*	?	?	?	?	-2%
C/C(=N\NC(N)=S)c1cc(-c2ccccc2)c(-c2ccccc2)s1	?	1.4µM*	i	?	0.45µM*	?
CN(C)c1ccc(/C=C/c2c(F)cnc3ccccc23)cc1	?	·	9.2µM*	·	·	·
COc1ccc(NC(=O)c2sc3nc(C)c(C(=O)Nc4ccc(C)cc4C)c(-c4ccc(Cl)cc4)c3c2N)cc1	i	·	i	·	·	·
CSc1ccc(/C=N/N(C)S(=O)(=O)c2ccc(C)cc2)cc1	i	?	i	6%	-2%	-3%
CCOc1ccc(NCCC(O)c2ccc(F)cc2)cc1 (stereo unspecified)	i	-2%	i	1%	-34%	0%
Cc1cccc(CSc2nc3c(c(=O)[nH]2)C(c2cccc(O)c2)CC(=O)N3)c1 (stereo unspecified)	i	·	?	·	·	·
COC(=O)CCCSc1nccn1-c1ccccc1	i	-14%	i	-1%	0%	0%
C/C(CC(=O)N1CCN(C=O)CC1)=N\NC(=O)c1ccc(Cl)cc1	i	11µM*	i	?	?	-23%
NC(=O)[C@H]1CC2(CC(c3cccc(NC(=O)COc4ccc(Cl)cc4)c3)=NO2)CN1C(=O)c1ccc(Cl)cc1 (stereo partly specified)	i	-12%	i	?	?	?
